Source: PubChem BioAssay (NCATS)
Records with an inconclusive call do not appear. Activity calls are given as the source filed them. Calls come from the whole dose curve; as a rule, active = well fitted curve in the direction sought with a large enough effect; inconclusive = small, poorly fitted or top-dose-only effect, or another doubt; inactive = no such curve, though single readings can be large; an effect the other way counts as inactive or inconclusive. Where a SMILES comes first, the peptide text is derived from it.

Assays:
CRL-7250 = normal cell line; assay: Cytotoxic Profiling of Annotated Libraries Using Quantitative High-Throughput Screening (AID 1296008); conditions: Five cell lines viability, CellTiter-Glo ATP luminescence, 48-72 h; max response: active compounds read low; note: nearly all actives have a fitted effect of over 60% in size; for max response: % is set by controls: 0 for no effect and ±100 for the full control effect
Method in brief: (§1)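 Cytotoxicity was measured as CellTiter-Glo ATP luminescence, read after 10 min at room temperature. Compound treatment of the cells lasted 48 or 72 hr at 37 degrees Celsius in a qHTS format.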

HEK293 = assay: as above; conditions: Five cell lines viability, CellTiter-Glo ATP luminescence, 48-72 h; max response: active compounds read low
Method in brief: as §1

HaCat [1] = assay: as above; conditions: Five cell lines viability, CellTiter-Glo ATP luminescence, 48-72 h; max response: active compounds read low
Method in brief: as §1

KB-3-1 = assay: as above; conditions: Five cell lines viability, CellTiter-Glo ATP luminescence, 48-72 h; max response: active compounds read low
Method in brief: as §1

NIH3T3 = assay: as above; conditions: Five cell lines viability, CellTiter-Glo ATP luminescence, 48-72 h; max response: active compounds read low
Method in brief: as §1

HACAT [2] = assay: qHTS assay to identify novel small-molecules to repurpose for Merkel cell carcinoma treatment (AID 1296009); conditions: MCC and control cell lines, CellTiter-Glo viability, 72 h; at 44.8 µM (top of the series) unless noted; note: nearly all actives have a fitted effect of over 60% in size
Method in brief: (§2)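 Cell viability measured by CellTiter-Glo following 72 hr compound treatment at 37 degree celsius, with NPC and MIPE libraries tested in 8- and 11-point concentration series.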

HEK293T = assay: as above; conditions: MCC and control cell lines, CellTiter-Glo viability, 72 h; series mostly up to 44.8 µM
Method in brief: as §2

C33A = assay: Primary qHTS to identify gynecologic anti-cancer compounds using libraries of approved drugs and bioactive compounds (AID 1345084); conditions: Gynecologic cancer cell panel viability, ATPlite luminescence, 48 h; series mostly up to 57.5 µM; note: % is set by controls: 0 for no effect and ±100 for the full control effect; nearly all actives have a fitted effect of over 55% in size
Method in brief: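 Cells, 1,000 per well, were allowed to settle for 16 h at 37 C before compound addition. Five concentrations were tested for 48 h, and viability was read by ATPlite luminescence after 15 min at room temperature.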

C[C@@H]1CC[C@]2(C)C(C[C@@H](O)[C@H](O)[C@]23CO3)[C@@]1(C)CCc1ccoc1 (stereo not given in full)
inactive: outcome (CRL-7250) | outcome (HEK293) | outcome (HaCat [1]) | max response (KB-3-1) 7.33% | max response (NIH3T3) -3.46% | outcome (HACAT [2]) | Potency (HEK293T) | Potency (C33A)

CC1NC(=O)CNC(=O)C(C(C)C)NC(=O)C2CCCN2C(=O)C(C(C)C)NC(=O)C(Cc2c[nH]c3ccccc23)NC1=O (stereo not given) (cyclo(GAWVPV); configuration not given here)
inactive: outcome (CRL-7250) | outcome (HEK293) | outcome (HaCat [1]) | outcome (KB-3-1) | outcome (NIH3T3) | outcome (HACAT [2]) inactive [at 17.4 µM] | Potency (HEK293T) | Potency (C33A)

CC1(C)CC[C@]2(C(=O)O)CC[C@]3(C)C(=CCC4[C@@]5(C)CCC(O[C@@H]6OC[C@H](O)[C@H](O)[C@H]6O[C@@H]6O[C@H](CO)[C@@H](O)[C@H](O)[C@H]6O)[C@@](C)(CO)C5CC[C@]43C)[C@@H]2C1 (stereo not given in full)
inactive: max response (CRL-7250) -0.0042% | outcome (HEK293) | outcome (HaCat [1]) | max response (KB-3-1) 4.54% | max response (NIH3T3) 2.38% | outcome (HACAT [2]) inactive [at 17.4 µM] | Potency (HEK293T) | Potency (C33A)

CC/C=C/CC1=C(CCCCCCCC(=O)O)CCC1=O
inactive: max response (CRL-7250) 0.164% | outcome (HEK293) | outcome (HaCat [1]) | max response (KB-3-1) 0.0316% | max response (NIH3T3) -0.116% | outcome (HACAT [2]) | Potency (HEK293T) | Potency (C33A)

CC1(C)CC[C@]2(C(=O)O[C@@H]3O[C@H](CO)[C@@H](O)[C@H](O)[C@H]3O)CC[C@]3(C)C(=CCC4[C@@]5(C)C[C@@H](O)[C@H](O)C(CO)(CO)C5CC[C@]43C)C2[C@@H]1O (stereo not given in full)
inactive: max response (CRL-7250) 3.1% | outcome (HEK293) | outcome (HaCat [1]) | max response (KB-3-1) 8.19% | outcome (NIH3T3) | outcome (HACAT [2]) inactive [at 17.4 µM] | Potency (HEK293T) | Potency (C33A)

COc1c(C)c2c(c(O)c1C/C=C(\C)CC/C=C(\C)CCC(=O)O)C(=O)OC2
inactive: max response (CRL-7250) -4.04% | outcome (HEK293) | outcome (HaCat [1]) | outcome (KB-3-1) | max response (NIH3T3) 0.0064% | outcome (HACAT [2]) | Potency (HEK293T) | Potency (C33A)

CC1(C)C(O)CCC2(C)C1C(O)C=C1COC(=O)C12O (stereo not given)
inactive: max response (CRL-7250) 2.08% | outcome (HEK293) | outcome (HaCat [1]) | max response (KB-3-1) 5.78% | max response (NIH3T3) 0.735% | outcome (HACAT [2]) | Potency (HEK293T) | Potency (C33A)

CC(C)CNC(=O)/C=C/CCCCc1ccc2c(c1)OCO2
inactive: max response (CRL-7250) -4.34% | outcome (HEK293) | outcome (HaCat [1]) | max response (KB-3-1) 4.53% | max response (NIH3T3) -0.808% | outcome (HACAT [2]) | Potency (HEK293T) | Potency (C33A)

C=C1C[C@]23C[C@H]1CC[C@H]2[C@]1(C)CCC[C@@]2(CO)C(=O)O[C@H]([C@H]21)[C@@H]3O
inactive: max response (CRL-7250) -1.22% | outcome (HEK293) | outcome (HaCat [1]) | max response (KB-3-1) 6.36% | max response (NIH3T3) 2.59% | outcome (HACAT [2]) | Potency (HEK293T) | Potency (C33A)

CC1(C)CCC[C@@]2(C)[C@H]1[C@H](O)C=C1COC(=O)[C@@]12O
inactive: outcome (CRL-7250) | outcome (HEK293) | outcome (HaCat [1]) | max response (KB-3-1) 4.4% | max response (NIH3T3) 2.05% | outcome (HACAT [2]) | Potency (HEK293T) | Potency (C33A)

CC(=O)C1CCC2(C)C3=C(CCC12C)C1(C)CCC(=O)C(C)(C)C1CC3 (stereo not given)
inactive: max response (CRL-7250) -8.18% | outcome (HEK293) | outcome (HaCat [1]) | outcome (KB-3-1) | max response (NIH3T3) -0.504% | outcome (HACAT [2]) | Potency (HEK293T) | Potency (C33A)

C/C(=C\CCC(C)(O)c1ccc(C)cc1)C(=O)O (stereo not given)
inactive: max response (CRL-7250) -2.36% | outcome (HEK293) | outcome (HaCat [1]) | outcome (KB-3-1) | max response (NIH3T3) 0.595% | outcome (HACAT [2]) | Potency (HEK293T) | Potency (C33A)

C/C=C/C=C/C=C/C(=O)O[C@@H]1C=C(CO)C(O)(C(=O)O)[C@@]2(C)CCCC(C)(C)[C@H]12 (stereo not given in full)
inactive: max response (CRL-7250) 2.37% | outcome (HEK293) | outcome (HaCat [1]) | max response (KB-3-1) 0.213% | max response (NIH3T3) -2.73% | outcome (HACAT [2]) inactive [at 17.4 µM] | Potency (HEK293T) | Potency (C33A)

Cc1cc(C)cc(NC(=O)Cc2ccc(OC(C)(C)C(=O)O)cc2)c1
inactive: max response (CRL-7250) 0.247% | outcome (HEK293) | outcome (HaCat [1]) | outcome (KB-3-1) | max response (NIH3T3) -1.99% | outcome (HACAT [2]) | Potency (HEK293T) | Potency (C33A)

Clc1ccc(CN[C@H]2CCN(c3ncc(Br)cn3)C2)c(Cl)c1
inactive: max response (CRL-7250) -7.31% | outcome (HEK293) | outcome (HaCat [1]) | max response (KB-3-1) -14.8% | max response (NIH3T3) 4.57% | outcome (HACAT [2]) | Potency (HEK293T) | Potency (C33A)
